From PubChem BioAssay (EPA / NIEHS)
Inconclusive results are not listed. The source made the active and inactive calls. Rule for the calls, unless noted: active = hit-call score of the fitted dose curve at least 0.9, where 1 is the maximum; inactive = score below 0.9.

Experiments:
[1] = read-out: solute carrier (SLC22A1), SLC22A1 (gene 6580); test: LTEA_HepaRG_SLC22A1: Life Technologies and Expression Analysis (LTEA) Assay for solute carrier (SLC22A1) using HepaRG (AID 2283524); conditions: mRNA level, 48 h; actives raise or lower the signal
Procedure, shortened: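 Differentiated human HepaRG cells in serum-free induction medium, exposed 48 h in duplicate to 8-point half-log series from 100 µM top in 0.5% DMSO. SLC22A1 mRNA by TaqMan qRT-PCR normalized to ACTB, GAPDH, POLR2A; bidirectional fit versus DMSO.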

[2] = read-out: Pyruvate Dehydrogenase Kinase 4 (PDK4), PDK4 (gene 5166); test: LTEA_HepaRG_PDK4: Life Technologies and Expression Analysis (LTEA) Assay for Pyruvate Dehydrogenase Kinase 4 (PDK4) using HepaRG (AID 2283525); conditions: mRNA level, 48 h; actives raise or lower the signal
Procedure, shortened: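 HepaRG cells plated 48 h, then switched to serum-free induction medium and exposed in duplicate for 48 h to 8 half-log concentrations from 100 uM in 0.5% DMSO. PDK4 mRNA measured by qRT-PCR, normalized to ACTB, GAPDH and POLR2A; bidirectional fit versus DMSO.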

[3] = read-out: NAD(P)H dehydrogenase [quinone] 1 (NQO1), NQO1 (gene 1728); test: LTEA_HepaRG_NQO1: Life Technologies and Expression Analysis (LTEA) Assay for NAD(P)H dehydrogenase [quinone] 1 (NQO1) using HepaRG (AID 2283526); conditions: mRNA level, 48 h; actives raise or lower the signal
Procedure, shortened: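 Human HepaRG hepatic cells received chemicals for 48 h in serum-free induction medium with 0.5% DMSO, up to 100 uM. Expression was assessed by TaqMan qRT-PCR against housekeeping controls and fitted bidirectionally against DMSO.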

[4] = read-out: Nuclear factor erythroid 2-related factor 2 (Homo sapiens) (UniProt Q16236); test: LTEA_HepaRG_NFE2L2: Life Technologies and Expression Analysis (LTEA) Assay for Nuclear factor erythroid 2-related factor 2 (NFE2L2) Transcription Factor using HepaRG (AID 2283527); conditions: mRNA level, 48 h; actives raise or lower the signal;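 note: TaqMan qRT-PCR transcript level normalised to ACTB GAPDH and POLR2A housekeeping genes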
Procedure, shortened: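 Differentiated human HepaRG cells, serum-free induction medium, exposed 48 h in duplicate to eight half-log concentrations up to 100 uM in 0.5% DMSO. NFE2L2 mRNA by Fluidigm TaqMan qRT-PCR, normalised to ACTB, GAPDH, POLR2A; bidirectional change versus DMSO.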

[5] = read-out: succinate dehydrogenase complex iron sulfur subunit B (SDHB), SDHB (gene 6390); test: LTEA_HepaRG_SDHB: Life Technologies and Expression Analysis (LTEA) Assay for succinate dehydrogenase complex iron sulfur subunit B (SDHB) using HepaRG (AID 2283528); conditions: mRNA level, 48 h; actives raise or lower the signal
Procedure, shortened: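 HepaRG, 48 h exposure, 8-pt half-log series from 100 uM in 0.5% DMSO, duplicates. Readout: SDHB mRNA by Fluidigm qRT-PCR vs housekeeping genes; bidirectional fit relative to DMSO.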

[6] = read-out: Signal transducer and activator of transcription 3 (Homo sapiens) (UniProt P40763); test: LTEA_HepaRG_STAT3: Life Technologies and Expression Analysis (LTEA) Assay for Signal transducer and activator of transcription (STAT3) using HepaRG (AID 2283529); conditions: mRNA level, 48 h; actives raise or lower the signal
Procedure, shortened: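 Differentiated HepaRG cells, serum-free induction medium, dosed 48 h in duplicate, 8 half-log concentrations from 100 uM in 0.5% DMSO. STAT3 mRNA by qRT-PCR, normalised to ACTB, GAPDH, POLR2A; bidirectional fit versus DMSO.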

[7] = read-out: sulfotransferase 2A1 (SULT2A1), SULT2A1 (gene 6822); test: LTEA_HepaRG_SULT2A1: Life Technologies and Expression Analysis (LTEA) Assay for sulfotransferase 2A1 (SULT2A1) using HepaRG (AID 2283531); conditions: mRNA level, 48 h; actives raise or lower the signal
Procedure, shortened: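 Transcript levels of SULT2A1, quantified by qRT-PCR and normalized to three housekeeping genes, serve as the readout. Human HepaRG cultures receive test chemicals for 48 h at up to 100 uM in half-log steps, with 0.5% DMSO vehicle.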

[8] = read-out: Transforming Growth Factor (TGFA), TGFA (gene 7039); test: LTEA_HepaRG_TGFA: Life Technologies and Expression Analysis (LTEA) Assay for Transforming Growth Factor (TGFA) using HepaRG (AID 2283532); conditions: mRNA level, 48 h; actives raise or lower the signal
Procedure, shortened: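 Differentiated HepaRG cells exposed 48 hours in serum-free induction medium, 0.5% DMSO vehicle, 8-point half-log series from 100 uM, in duplicate. TGFA mRNA by TaqMan qRT-PCR, normalised to ACTB, GAPDH, POLR2A; bidirectional fit versus DMSO.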

[9] = read-out: Transforming Growth Factor (TGFB1), TGFB1 (gene 7040); test: LTEA_HepaRG_TGFB1: Life Technologies and Expression Analysis (LTEA) Assay for Transforming Growth Factor (TGFB1) Transporter using HepaRG (AID 2283533); conditions: mRNA level, 48 h; actives raise or lower the signal
Procedure, shortened: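 HepaRG, 48 h post-plating, switched to serum-free induction medium; chemicals 100 uM top, half-log, 8 pts, 0.5% DMSO, dup; 48 h exposure; RNA → Fluidigm TaqMan qRT-PCR; norm ACTB/GAPDH/POLR2A; bidirectional fit vs DMSO.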

TIMP1, TIMP1 (gene 7076) = test: LTEA_HepaRG_TIMP1: Life Technologies and Expression Analysis (LTEA) Assay for TIMP1 using HepaRG (AID 2283534); conditions: mRNA level, 48 h; actives raise or lower the signal;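 note: TaqMan qRT-PCR signal normalized to ACTB GAPDH and POLR2A housekeeping genes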
Procedure, shortened: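 Readout is TIMP1 mRNA level measured by qRT-PCR and normalized to three housekeeping genes. Human HepaRG cells were treated for 48 h in duplicate at eight concentrations up to 100 uM (0.5% DMSO); gain or loss fitted against DMSO.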

[10] = read-out: Tumor necrosis factor receptor 1 (TNFRSF1A), TNFRSF1A (gene 7132); test: LTEA_HepaRG_TNFRSF1A: Life Technologies and Expression Analysis (LTEA) Assay for Tumor necrosis factor receptor 1 (TNFRSF1A) using HepaRG (AID 2283535); conditions: mRNA level, 48 h; actives raise or lower the signal
Procedure, shortened: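 Read-out is TNFRSF1A transcript level by TaqMan qRT-PCR, normalized to three housekeeping genes, scored as gain or loss of signal versus 0.5% DMSO. Human HepaRG cells received test chemicals for 48 h at up to 100 uM (half-log series).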

[11] = read-out: Thyroid Hormone Responsive (THRSP), THRSP (gene 7069); test: LTEA_HepaRG_THRSP: Life Technologies and Expression Analysis (LTEA) Assay for Thyroid Hormone Responsive (THRSP) using HepaRG (AID 2283536); conditions: mRNA level, 48 h; actives raise or lower the signal
Procedure, shortened: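 Differentiated HepaRG cells treated 48 h in serum-free induction medium with 8 half-log concentrations up to 100 uM (0.5% DMSO), duplicates. THRSP mRNA by TaqMan qRT-PCR normalised to ACTB, GAPDH, POLR2A; bidirectional fit versus DMSO.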

[12] = read-out: Cellular tumor antigen p53 (Homo sapiens) (UniProt P04637); test: LTEA_HepaRG_TP53: Life Technologies and Expression Analysis (LTEA) Assay for Tumor Protein P53 (TP53) using HepaRG (AID 2283537); conditions: mRNA level, 48 h; actives raise or lower the signal
Procedure, shortened: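 HepaRG, 48 h exposure, top 100 uM, half-log 8-point, 0.5% DMSO vehicle, duplicates. Read: TP53 mRNA by TaqMan qRT-PCR, normalised to ACTB/GAPDH/POLR2A; bidirectional fit vs DMSO.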

[13] = read-out: UDP glucuronosyltransferase (UGT1A1), UGT1A1 (gene 54658); test: LTEA_HepaRG_UGT1A1: Life Technologies and Expression Analysis (LTEA) Assay for UDP glucuronosyltransferase (UGT1A1) using HepaRG (AID 2283538); conditions: mRNA level, 48 h; actives raise or lower the signal
Procedure, shortened: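 Human liver HepaRG cultures receive test chemical for 48 h, up to 100 uM in 0.5% DMSO, with phenobarbital induction controls. UGT1A1 mRNA is measured by qRT-PCR and normalized to ACTB, GAPDH and POLR2A.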

[14] = read-out: UDP glucuronosyltransferase (UGT1A6), UGT1A6 (gene 54578); test: LTEA_HepaRG_UGT1A6: Life Technologies and Expression Analysis (LTEA) Assay for UDP glucuronosyltransferase (UGT1A6) using HepaRG (AID 2283539); conditions: mRNA level, 48 h; actives raise or lower the signal
Procedure, shortened: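 HepaRG, 48 h post-plating switch to serum-free induction medium; chemical 48 h, 100 uM top, half-log x8, duplicate, 0.5% DMSO. Phenobarbital 1mM induction control. UGT1A6 mRNA by TaqMan qRT-PCR; gain/loss fit vs DMSO.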

[15] = read-out: X-box binding protein 1 (XBP1), XBP1 (gene 7494); test: LTEA_HepaRG_XBP1: Life Technologies and Expression Analysis (LTEA) Assay for X-box binding protein 1 (XBP1) using HepaRG (AID 2283540); conditions: mRNA level, 48 h; actives raise or lower the signal
Procedure, shortened: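 Transcript levels of XBP1, measured by qRT-PCR and normalised to three housekeeping genes, were fitted bidirectionally relative to 0.5% DMSO controls. Human HepaRG cells received eight-point half-log dilutions from 100 uM for 48 h.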

[16] = LTEA_HepaRG_LDH_cytotoxicity: Cytotoxicity Assessment in the Life Technologies and Expression Analysis (LTEA) Assay (AID 2283563; active = hit-call score of the fitted dose curve at least 0.9, where 1 is the maximum;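 for AC50: LDH activity released into spent culture medium as a marker of cell death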)
Procedure, shortened: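 Cells were thawed and plated for 48 h. Medium was then replaced with serum-free induction medium. Chemicals (8 half-log points, maximum 100 uM, 0.5% DMSO) were added in duplicate for 48 h, after which spent medium was assayed for LDH.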

[17] = ATG_XTT_Cytotoxicity: Cytotoxicity Assessment in the Attagene TRANS-FACTORIAL HepG2 Assay (AID 2283584; active = hit-call score of the fitted dose curve at least 0.9, where 1 is the maximum)
Procedure, shortened: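 Cells: human HepG2, transiently transfected with MRTU reporter constructs. Exposure 24 h. Readout: XTT, cell number. Baseline/neg ctrl DMSO; loss-of-signal scored.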

[18] = TOX21_p53_BLA_p2_viability: Viability Assessment in the Tox21 HCT-116 p53 Agonism Beta-lactamase Assay, Phase 2 (AID 2283591; active = hit-call score of the fitted dose curve at least 0.9, where 1 is the maximum;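 note: compound exposure lasted 16 h at 37 °C; actives lower the ATP signal meaning cytotoxicity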)
Procedure, shortened: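 HCT116 p53-bla cells, 4000/well, dosed after 5 h plating (217-fold dilution of DMSO stocks) and incubated 16 h at 37C. Viability taken as cellular ATP by CellTiter-Glo luminescence after 30 min RT; signal loss marks cytotoxicity.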

[19] = read-out: solute carrier (SLCO1B1), SLCO1B1 (gene 10599); test: LTEA_HepaRG_SLCO1B1: Life Technologies and Expression Analysis (LTEA) Assay for solute carrier (SLCO1B1) using HepaRG (AID 2283530); conditions: mRNA level, 48 h; actives raise or lower the signal
Procedure, shortened: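 HepaRG, serum-free induction medium, 48 h dosing, 8-pt half-log from 100 uM, 0.5% DMSO vehicle, duplicates. Readout: SLCO1B1 mRNA, qRT-PCR, ACTB/GAPDH/POLR2A normalization; up or down fit vs DMSO.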

Measured: AC50

Sequence of Nuclear factor erythroid 2-related factor 2 (Homo sapiens) (Q16236 whole entry, looked up): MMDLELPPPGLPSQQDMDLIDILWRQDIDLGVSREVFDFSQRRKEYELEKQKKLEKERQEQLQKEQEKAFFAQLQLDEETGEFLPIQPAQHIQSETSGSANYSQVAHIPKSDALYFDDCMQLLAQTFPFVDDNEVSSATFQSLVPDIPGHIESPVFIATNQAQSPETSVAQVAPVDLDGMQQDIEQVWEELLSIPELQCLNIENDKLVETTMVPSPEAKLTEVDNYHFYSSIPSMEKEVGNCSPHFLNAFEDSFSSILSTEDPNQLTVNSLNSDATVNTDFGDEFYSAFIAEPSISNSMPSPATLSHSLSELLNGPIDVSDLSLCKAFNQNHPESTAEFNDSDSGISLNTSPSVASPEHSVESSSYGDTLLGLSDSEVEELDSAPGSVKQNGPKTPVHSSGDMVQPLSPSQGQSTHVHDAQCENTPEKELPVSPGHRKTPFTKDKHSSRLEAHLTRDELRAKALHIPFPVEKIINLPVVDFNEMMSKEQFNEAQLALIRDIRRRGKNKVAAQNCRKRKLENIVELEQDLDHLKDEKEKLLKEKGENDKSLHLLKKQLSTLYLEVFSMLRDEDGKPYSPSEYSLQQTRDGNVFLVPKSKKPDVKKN
Sequence of Signal transducer and activator of transcription 3 (Homo sapiens) (P40763 whole entry, looked up): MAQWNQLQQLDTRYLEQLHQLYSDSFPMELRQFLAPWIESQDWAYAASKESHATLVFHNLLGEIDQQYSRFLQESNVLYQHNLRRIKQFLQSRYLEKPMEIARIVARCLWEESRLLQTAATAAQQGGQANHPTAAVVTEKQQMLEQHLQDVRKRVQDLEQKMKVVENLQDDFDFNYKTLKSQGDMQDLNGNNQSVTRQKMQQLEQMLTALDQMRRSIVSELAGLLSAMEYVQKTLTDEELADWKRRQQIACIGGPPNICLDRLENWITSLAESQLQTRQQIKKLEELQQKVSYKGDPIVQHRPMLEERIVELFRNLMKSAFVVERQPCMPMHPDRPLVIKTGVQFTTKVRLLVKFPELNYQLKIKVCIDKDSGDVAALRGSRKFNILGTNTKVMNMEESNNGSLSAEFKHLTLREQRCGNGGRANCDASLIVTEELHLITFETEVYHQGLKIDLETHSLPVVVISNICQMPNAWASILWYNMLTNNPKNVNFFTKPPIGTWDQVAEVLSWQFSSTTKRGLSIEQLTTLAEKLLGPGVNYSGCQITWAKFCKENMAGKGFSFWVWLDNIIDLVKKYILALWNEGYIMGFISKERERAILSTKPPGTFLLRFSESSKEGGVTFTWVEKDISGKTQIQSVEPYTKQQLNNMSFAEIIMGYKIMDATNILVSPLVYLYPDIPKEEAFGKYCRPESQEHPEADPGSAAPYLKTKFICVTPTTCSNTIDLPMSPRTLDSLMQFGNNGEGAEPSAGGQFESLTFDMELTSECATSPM
Sequence of Cellular tumor antigen p53 (Homo sapiens) (P04637 whole entry, looked up): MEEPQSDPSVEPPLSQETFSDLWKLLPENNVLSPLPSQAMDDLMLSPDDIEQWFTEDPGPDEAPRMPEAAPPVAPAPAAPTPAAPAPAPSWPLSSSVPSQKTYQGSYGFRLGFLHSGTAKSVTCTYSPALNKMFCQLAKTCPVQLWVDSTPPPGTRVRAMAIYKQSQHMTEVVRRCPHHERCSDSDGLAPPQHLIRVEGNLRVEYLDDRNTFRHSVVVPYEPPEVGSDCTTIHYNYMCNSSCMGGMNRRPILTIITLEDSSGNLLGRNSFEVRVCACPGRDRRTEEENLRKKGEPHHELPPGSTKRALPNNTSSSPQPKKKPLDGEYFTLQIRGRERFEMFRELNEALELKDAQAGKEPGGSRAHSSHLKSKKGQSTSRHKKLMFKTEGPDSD

Nc1nc(Cl)nc2c1ncn2[C@H]1C[C@H](O)[C@@H](CO)O1
active: [1] 0.811 µM | [2] 0.452 µM | [7] 2.81 µM | [8] 0.2 µM | [9] 0.365 µM | [10] 0.732 µM | [11] 0.888 µM | [13] 1.66 µM | [14] 2.42 µM | [15] 1.56 µM | [16] 8.62 µM
inactive: [3] | [4] | [5] | [6] | TIMP1, TIMP1 (gene 7076) | [12] | [17] | [18]

OCC(O)CO
inactive: [1] | [2] | [3] | [4] | [5] | [6] | [19] | [7] | [8] | [9] | TIMP1, TIMP1 (gene 7076) | [10] | [12] | [13] | [14] | [15]

O=C1OC(c2ccc(O)cc2)(c2ccc(O)cc2)c2ccccc21
inactive: [3] | [4] | [5] | [6] | [7] | [8] | [9] | TIMP1, TIMP1 (gene 7076) | [10] | [12] | [15] | [17] | [18]
active: [1] 78 µM | [2] 50 µM | [11] 80.3 µM | [13] 82 µM | [14] 72.6 µM

O=C(NS(=O)(=O)/C=C/c1cccs1)c1ccc(F)cc1Br
active: [13] 14 µM
inactive: [1] | [2] | [3] | [4] | [5] | [6] | [19] | [7] | [8] | [9] | TIMP1, TIMP1 (gene 7076) | [10] | [11] | [14] | [15] | [16]
